Screening results deposited in PubChem BioAssay by National Center for Advancing Translational Sciences (NCATS).
Most compounds without a hit are left out; they make up all but 11% or so of the library.
IMPase Li inh – cell-permeable IMPase inhibitors with lithium potentiation; CHO-M1 cells, IP1 TR-FRET (IP-One), carbachol + lithium; 0.35% of 210,000 active; Potency, µM (doses to about 59.4 µM), for the others: top-dose activity, negative = IMPase inhibition, usual class: inhibitors; active = well fitted inhibition curve with a large enough effect; inconclusive = small, poorly fitted or top-dose-only effect; inactive = no such curve, though single readings can be large or run the other way;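 also: IP1 builds up when IMPase is blocked and the TR-FRET signal falls; potency is read from the fitted curve at half-maximal effect; plate controls were basal vehicle for no effect and high inhibitor control for full effect; nearly all actives have a fitted effect of over 50% in size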
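IP1 accumulation measured by competitive TR-FRET in lysed CHO-M1 cells after 30 min compound exposure at 37C, with a small lithium addition to potentiate weak responses. Hill-equation AC50 from ratio and donor-channel data.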
HPGD inh – inhibitors of human 15-hydroxyprostaglandin dehydrogenase (HPGD); 4.3% of 150,000 active; P15428; AID 894; purified HPGD, NADH fluorescence kinetic, PGE2 substrate; Potency, µM, inactives show at the highest dose activity change, negative = inhibition, actives largely listed as inhibitors; also: potency is read from the fitted curve at half-maximal effect
Target sequence (P15428 whole entry, looked up): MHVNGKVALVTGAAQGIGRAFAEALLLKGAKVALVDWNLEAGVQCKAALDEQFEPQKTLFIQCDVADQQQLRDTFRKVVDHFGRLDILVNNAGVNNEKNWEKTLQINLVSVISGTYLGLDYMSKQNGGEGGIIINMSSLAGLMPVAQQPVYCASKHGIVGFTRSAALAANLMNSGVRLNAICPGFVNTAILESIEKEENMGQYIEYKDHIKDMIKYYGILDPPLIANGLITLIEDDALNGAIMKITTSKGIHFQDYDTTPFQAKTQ
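20 nM HPGD preincubated 15 min at room temperature with compound in 50 mM Tris-HCl pH 8, 0.01% Tween 20. Started with 1 mM NAD+ and 30 uM prostaglandin E2; NADH fluorescence (360/450 nm) read 5 times over 30-s intervals, last minus first.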
IMPase inh – cell-permeable inhibitors of inositol monophosphatase (IMPase). CHO-M1 cells, IP1 accumulation, HTRF TR-FRET ratio. inhibition (IP1 accumulation), % at 46.1 µM. 120,000 tested, under 10 active. AID 901; active = well fitted curve in the direction sought with a large enough effect in the signal ratio, not every such curve was filed as active; inconclusive = small, poorly fitted or top-dose-only effect, or a change in a side signal; inactive = no such curve, though single readings can be large or run the other way; the % refers to the signal ratio;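 also: cells stimulated with carbachol in lithium chloride buffer; plate controls were DMSO basal wells for no effect and reference inhibitor wells for full effect; higher means more IMPase inhibition seen as more IP1 and lower FRET ratio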
Target sequence (P97697 whole entry, looked up): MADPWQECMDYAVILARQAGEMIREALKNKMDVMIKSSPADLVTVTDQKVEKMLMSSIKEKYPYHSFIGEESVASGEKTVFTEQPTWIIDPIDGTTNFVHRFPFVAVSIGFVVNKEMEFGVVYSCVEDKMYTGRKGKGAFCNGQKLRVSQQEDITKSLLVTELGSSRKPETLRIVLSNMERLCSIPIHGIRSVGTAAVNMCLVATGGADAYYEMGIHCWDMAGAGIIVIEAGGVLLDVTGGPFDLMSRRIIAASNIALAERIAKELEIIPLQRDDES
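Seeded CHO-M1 cells were dosed with compound at up to 46 uM, stimulated with carbachol for 30 min, then lysed in IP-One detection reagents. Higher IP1 lowers the TR-FRET signal.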
PNC assembly inh – inhibitors of perinucleolar compartment assembly; PC3M PTB-GFP, PNC prevalence imaging, 16 h; active compounds read low; AID 2417; activity change (PNC), negative = inhibition, % at 10 µM; 3.1% of 140,000 active;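 active = readout at or below -70, meaning at least 70% loss of cells showing the perinucleolar compartment, a nuclear body marking cancer cells; inconclusive = readout between -30 and a set limit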;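 also: plate controls were DMSO wells for no effect and camptothecin positive control wells for full effect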
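Compounds are pinned in duplicate onto adhered PC3M cells stably expressing GFP-tagged PTB and incubated 16 h at 37 C. Cells are then fixed, nuclei stained with Hoechst, and PNC-positive cells counted.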
ALDH1A1 block – ALDH1A1 (human) enzyme inhibition | P00352 | 7.3% of 220,000 active | AID 1030 | Potency, µM (titrated, usually from 75.3 µM), without a hit: at the top dose activity, negative = inhibition, actives largely listed as inhibitors | Purified ALDH1A1, NADH fluorescence, propionaldehyde substrate;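 also: potency is read from the fitted curve at half-maximal effect; plate controls were no enzyme wells and a reference inhibitor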
* = called active by the depositor; ? = inconclusive; . = not tested or not shown; ! = not confirmed by another sample; [ ] = remark or other dose. Unless noted, calls follow the shape of the dose curve; as a rule, active = well fitted inhibition curve with a large enough effect (not every such curve was filed as active); inconclusive = small, poorly fitted or top-dose-only effect, or another doubt; inactive = no such curve, though single readings can be large or run the other way. Unless noted, % is scaled to controls: 0 for no effect and ±100 for the full control effect.

SMILES	IMPase Li inh	HPGD inh	IMPase inh	PNC assembly inh	ALDH1A1 block
Cc1cc(C)n(-c2nc3ccccc3nc2Nc2ccc(Cl)c(C(=O)OC(C)C)c2)n1	.	.	2	.	.
O=C(OCC(F)(F)C(F)F)c1ccccc1C(=O)Oc1ccc(F)cc1F	15%[38.3 µM]	-27%	9	12	-6%
O=C(CC(SCCO)c1ccc2c(c1)OCO2)c1cccs1 (centres undefined)	13%[38.3 µM]	-13%	-3	-112*	10%
O=C1[C@H]2[C@H]3[C@H](O)[C@H](O)C/C(=N/OCc4ccccc4)[C@@H]3CC[C@@H]2C(=O)N1C1CCCCC1	.	.	.	.	5%[13.5 µM]
CCN(CC)C(=O)CSc1nc2ccccc2c(=O)[nH]1	25%[38.3 µM]	8.9µM*	-8	?	?
Cc1ccc(Oc2ccc(OCC(=O)NC(CC(C)C)C(=O)O)cc2)cc1 (centres undefined)	7%	.	.	.	6.3µM*
Cc1ccc(NC(=O)c2cc(N3C(=O)CCC3=O)ccc2N2CCOCC2)cc1	10%	.	.	.	-1%
O=S(=O)(c1ccc(Cl)s1)N1CCC(Cc2ccccc2)CC1	30%[38.3 µM]	-18%	-3	?	13%
COc1ccc(-n2ncc3c(NCc4cccs4)ncnc32)cc1	-8%[38.3 µM]	?	-3	16	?
COc1ccc(OC)c(NC(=O)CSc2nnc(C)n2Cc2ccccc2)c1	41%[38.3 µM]	-11%	8	56	18µM*
NC(=O)c1ccc(NC(=O)CN2CCN(c3ccc(Cl)cc3)CC2)cc1	3%	.	.	.	22µM*
CCc1cccc2c(C(=O)CSc3nncn3C)c[nH]c12	3%	.	.	.	10%
Cc1c(Cc2ccccc2)sc(/N=C/c2ccc3ccccc3c2)c1C(N)=O	-3%	?	2	-103*	?
C=CC(C1=CC(=O)C(OC)=CC1=O)c1ccc(O)cc1 (centres undefined)	2%	-25%	.	.	0%
O=C(COc1ccc(Cl)cc1Br)N1CCN(c2ccccc2)CC1	10%[38.3 µM]	-9%	6	-10	1%
CCn1c(N)c(C(=O)NCC2CCCO2)sc1=S (centres undefined)	-6%[38.3 µM]	6.3µM*	4	-27	8.9µM*
Cc1oc(C)c2c(=O)ccc3c(c12)OC(N)=C(C#N)C3c1ccc(F)cc1 (centres undefined)	15%[38.3 µM]	25µM*	-11	?	14µM*
CCOCCCN(Cc1ccco1)C(=O)c1cc2c(=O)[nH]c3ccc(C)cc3c2s1	7%[38.3 µM]	-19%	10	-85*	?
CCCCC(CC)CNCC(CC)CCCC (centres undefined)	5%	-10%	.	.	25µM*
O=C1CC(N2CCOCC2)C(=O)N1c1ccccc1Cl (centres undefined)	14%[38.3 µM]	-9%	4	-94*	?
COc1ccc(Oc2ccc(/C=C/C(=O)c3ccc(O)cc3)cc2[N+](=O)[O-])cc1	16%	-23%	.	-113*	?
C=CCc1c(OC(C)=O)c2ccccc2n(C)c1=O	-3%	-14%	.	-106*	1%
COc1cc(S(=O)(=O)Nc2ccccc2)ccc1N=Cc1c(C)[nH]n(-c2ccc(C)cc2)c1=O	-5%	-19%	-8	?	-3%
Fc1cccc(Cl)c1/C=N/Nc1ccccn1	13%	.	.	.	0%
Cc1cccn2c(=O)c(/C=N/O)c(N3CCCCC3)nc12	4%[38.3 µM]	2µM*	0	-29	?
SMILES	IMPase Li inh	HPGD inh	IMPase inh	PNC assembly inh	ALDH1A1 block
Nc1[nH]nc2nc3ccccc3cc12	16%	.	.	.	-1%
CC1(C)CC(=O)C(N=Nc2cc(S(=O)(=O)N3CCOCC3)ccc2Cl)=C(O)C1	.	.	.	.	0.1µM*
COc1ccc(NC(=O)Cn2cc(C(=O)C3CCCCC3)c3ccccc32)cc1	.	.	-5	.	.
OC1CCC2Cc3ccccc3N=C12 (centres undefined)	10%	-5%	2	.	-9%
O=C1C2C(C(=O)N1/N=C/c1cc([N+](=O)[O-])ccc1O)C1C=CC2C12CC2 (centres undefined)	-12%[38.3 µM]	-22%	-13	7	?
C=C1C(C2(C)C=CC(=O)C(C)(C)C2CC(=O)OC)CC[C@@]2(C)C(c3ccoc3)OC(=O)C3OC132 (some centres undefined)	10%	-13%	.	.	0%
Cc1c(C(=O)OC(C)C)sc(NC(=O)C2c3ccccc3Oc3ccccc32)c1C(=O)OC(C)C	.	.	1	.	.
Cc1nc2cnc(Oc3cccc(Cl)c3)nc2n(CCc2ccccc2)c1=O	-13%	-12%	.	.	6.3µM*
O=C(O)c1cc(-c2ccc(/C=N/N3C(=O)C4C5C=CC(CC5)C4C3=O)o2)ccc1Cl (centres undefined)	-3%	.	.	.	11µM*
CC(C)CC(=O)NC(=S)Nc1cccc(NC(=O)c2ccccc2)c1	12%	-19%	.	?	25µM*
O=C1CC(c2nnc(Cc3ccccc3Cl)o2)CN1c1ccccc1 (centres undefined)	.	.	-6	.	.
O=C(O)[C@@H](O)[C@@H](O)[C@@H](O)[C@@H](O)c1nc2ccccc2s1	0%	3.5µM*	.	.	2%[13.5 µM]
CCn1cnc2c(=O)oc3ccc(S(=O)(=O)N4CCN(c5cc(C)ccc5C)CC4)cc3c21	.	.	-3	.	.
Cc1ccc(CN(Cc2ccco2)C(=S)NCC(=O)NC2CC2)cc1	-7%	.	.	.	?
Cn1c(=O)n(C)c2cc(N3CCOCC3)c(NC(=O)c3ccc(C(C)(C)C)cc3)cc21	.	.	-5	.	.
Nc1nc2c(c(=O)[nH]1)C(c1cccc3ccccc13)C1=C(N2)c2ccccc2C1=O (centres undefined)	1%	.	.	.	3.2µM*
C/C(O)=C(/C=NCC(=O)O)C(=O)Nc1nccs1	-3%	.	.	.	12%
O=C1/C(=C\c2ccco2)SC(=S)N1c1ccccc1	-4%	-19%	.	-5	8.9µM*
O=C(Cc1ccc(Cl)cc1Cl)OCC(=O)N1CCN(C(=O)c2ccco2)CC1	7%	.	.	.	14µM*
CCC(C)C(=O)O[C@H]1C[C@@H](C)C=C2C=C[C@H](C)[C@H](CC[C@@H]3C[C@@H](O)CC(=O)O3)C21 (some centres undefined)	9%	3%	?	.	-3%
CC12CCC(C(=O)N3CCCc4ccccc43)(OC1=O)C2(C)C (centres undefined)	4%	-3%	.	-20	1%
CO[C@H]1COC(=O)C/C=C\[C@H](C)COC(=O)[C@@H](C)NC(=O)C/C=C\[C@@H]1C	.	.	.	.	9%[13.5 µM]
CCOc1ccc(NC(=S)NNC(=S)Nc2cccc(C(F)(F)F)c2)cc1	.	.	.	.	1.3µM*
C[C@@]12CC[C@@H]3[C@H](CCC4=CC(=O)CC[C@]43C)[C@@H]1CC[C@@H]2C(=O)Cn1cnc2c(=S)nc[nH]c21	4%	0%	.	.	-1%[13.5 µM]
Cc1cc(C)cc(OCC(=O)N2Cc3ccccc3CC2C(=O)O)c1 (centres undefined)	0%	.	.	.	13%
SMILES	IMPase Li inh	HPGD inh	IMPase inh	PNC assembly inh	ALDH1A1 block
O=C(NCc1ccccc1)c1cc2ccccc2o1	40%[38.3 µM]	18µM*	5	-20	?
COC(=O)c1ccc(NC(=O)C2C3C=CC(O3)C2C(=O)O)cc1 (centres undefined)	23%[38.3 µM]	-18%	-2	-28	4.5µM*
COc1ccc(S(=O)(=O)N(CCc2ccccc2)CC(=O)NCCCO)cc1	2%[38.3 µM]	-5%	-2	9	8.9µM*
CC(C)CCN1CN(S(=O)(=O)c2cccs2)c2nc3ccccc3nc21	17%[38.3 µM]	-7%	-6	10	28µM*
CC1=CCC(C(=O)O)C(C(=O)O)C1 (centres undefined)	-3%[38.3 µM]	-6%	-3	?	-11%
CCCOc1ccccc1N1C(=O)CC(N2CCOCC2)C1=O (centres undefined)	17%[38.3 µM]	-12%	2	-26	5%
O=C(O)c1ccccc1C(=O)c1ccc(Oc2ccccc2)cc1	0%	-3%	.	-85*	1%
